Measured values from PubChem BioAssay AID1458 (National Center for Advancing Translational Sciences (NCATS), 2008).
Screen size: about 210,000 compounds; about 5,900 (2.8%) were called active. Where a call stands in place of a potency, no number is given. About 5% were inconclusive and are not listed. The sample holds actives, similar compounds and a random draw of the others, so the mix is not that of the screen. Calls come from the whole dose curve; as a rule, active = well fitted activation curve with a large enough effect; inconclusive = small, poorly fitted or top-dose-only effect; inactive = no such curve, though single readings can be large or run the other way.

Test: qHTS Assay for Enhancers of SMN2 Splice Variant Expression; note: nearly all actives have a fitted effect of over 55% in size
Settings: HEK293 SMN2-luciferase splicing reporter, luminescence, 30-36 h; series mostly up to 46.1 µM
Description: NIH Chemical Genomics Center [NCGC] NIH Molecular Libraries Probe Production centers Network [MLPCN] MLPCN Grant: R03 MH084179-01 Assay Submitter (PI): Elliot Androphy NCGC Assay Overview: Spinal muscular atrophy (SMA) is caused by insufficient levels of the survival motor neuron protein SMN. The SMN locus on chromosome 5q13 contains two inverted copies of SMN called SMN1 and SMN2 which are 99% identical at the amino acid level. SMN1 is a fully functional protein and SMN2 skips exon 7 90% of the time. Skipping of exon 7 produces non-functional protein product. 10% of the SMN2 protein includes exon 7 and is fully functional. In the SMA disease state, mutations in the SMN1 locus are the cause of the disease state. Because only 10% of SMN2 is of the fully functional form, it is not sufficient to overcome the deficiency produced by the loss of the SMN1 product. A therapy that either increase the amount of SMN2 product made or to increase the inclusion of exon 7 has been proposed for the treatment of SMA. We have designed an assay to identify small molecules that can increase the amount of functional SMN2 product by appending a luciferase reporter gene after the native SMN2 gene, such that inclusion of exon 7 in the expressed product places the luciferase sequence in frame, thus generating functional luciferase enzyme.
NCGC Assay Protocol Summary: This screen utilizes a luciferase reporter gene assay, combining the promoter and splicing based cassettes in tandem with the major portion of the native SMN2 cDNA, and then transfected into HEK293 cells. Compounds that increase luciferase signal presumably enhance expression of the functional SMN2 splice variant. Passaging media contained DMEM w/ glutamax (+phenol red) 10% FCS, 1x pen/strep, 200 ug/ml hygro, 1x sodium pyruvate. Assay media contained DMEM w/ glutamax (-phenol red) 10% FCS, 1x pen strep, 1x pyruvate Sequence, Parameter, Value, Description (1) Cells, […], 2000 cells/well, 1536 TC treated White solid bottom plate (2) Time, 10-12 hours, 37C 5% CO2 (3) Compound, 23 nl, MLSMR Library (4) Control Compound, 23 nL, Sodium butyrate st 4.5mM (final) conc (5) Time, 30-36 hours, 37C 5% CO2 (6) Reagent, 3 ul, One Glo (TM) from Promega (7) Time, 5-15 minutes, Room temp (8) Detector, Viewlux: luminescent read, 60 second integration, high speed 2x binning Keywords: Spinal muscular atrophy, SMA, SMN2, high throughput screening, MLSMR, MLPCN, NIH Roadmap, qHTS and NCGC
Potency is the fitted concentration of half-maximal effect.

| SMILES | Potency |
| --- | --- |
| O=C(CCS(=O)(=O)c1cc(Br)cc2c1N(C(=O)C1CC1)CC2)Nc1ccc(C(F)(F)F)cc1 | inactive |
| O=c1c(O)c(Br)ccc2c(Br)c(O)c(O)c(O)c12 | inactive |
| COc1ccc(-c2noc(COc3ccc(Cl)c(C)c3)n2)cc1 | inactive |
| CCCOC(=O)c1cc2ccccc2oc1=O | inactive |
| CC(C)(C)c1ccc(C(=O)N2CCC(c3nc(-c4ccc(S(=O)(=O)N5CCCC5)cc4)no3)CC2)cc1 | inactive |
| COc1cc(CN(CC2CCCO2)C(=O)c2ccccc2F)cc(OC)c1OC (configuration not stated) | inactive |
| O=C(NC1CCC(O)CC1)c1ccc(S(=O)(=O)NCc2ccco2)cc1 (configuration not stated) | inactive |
| Cc1ccc(Nc2nnc(SCc3ccccc3)s2)cc1 | 14.1 µM (active) |
| COc1ccccc1-c1ccnc2[nH]n(-c3ccccc3)c(=O)c12 | inactive |
| O=C(CCOc1ccccc1)NCc1ccccc1 | inactive |
| CCN(C(=O)Cn1cc(S(=O)(=O)N2CCN(c3ccccc3F)CC2)c2ccccc2c1=O)c1ccc(C)c(C)c1 | inactive |
| Fc1ccc(CSc2nnc(-c3cc4c(s3)-c3ccccc3CC4)o2)cc1 | inactive |
| Cc1ccc(NC(=O)NC(C)c2c(-n3cccc3)sc(C)c2C)c(C)c1 (configuration not stated) | inactive |
| O=C(Nc1cccc(-c2nnc(-c3ccccc3)o2)c1)C1CCCO1 (configuration not stated) | inactive |
| Cc1nc2cc(NC(=O)NCc3ccccc3)ccc2o1 | inactive |
| CCc1ccc(C2CC(=O)c3c([nH]c(C(=O)OCc4ccc(C)cc4)c3C)C2)cc1 (configuration not stated) | inactive |
| COc1ccc(-c2cc(-c3ccccc3)nc3c2COc2ccc(Cl)cc2-3)cc1 | inactive |
| COc1ccc(-c2nn3c(-c4ccccc4)nnc3s2)cc1OC | inactive |
| CCNC(=O)Cn1nc(C)n2c(cc3c(OC)cccc32)c1=O | inactive |
| Cn1c(=NC(=O)CSCC(=O)N2CCCCC2)sc2ccccc21 | inactive |
| O=C(CCCn1c(SCC(=O)c2ccc(F)cc2)nc2ccccc2c1=O)NCc1ccco1 | inactive |
| NC(=NC(=O)c1ccccc1)N1CCOCC1 | inactive |
| COc1ccc(C2Sc3ccccc3NC3=C2C(=O)c2ccccc23)c(OC)c1OC (configuration not stated) | inactive |
| CCOc1ccc(/C=C(\C#N)c2nc3ccccc3c(=O)[nH]2)cc1OC | inactive |
| CCOC(=O)c1ccc(N2C(=O)c3[nH]nc(-c4ccccc4)c3C2c2ccc(C(C)C)cc2)cc1 (configuration not stated) | inactive |
| Cc1ccc(NC(=O)c2csc3c2CCCC3)cc1 | 4.47 µM (active) |

| SMILES | Potency |
| --- | --- |
| Cc1cccc(NC(=O)Cn2c(=O)n(CCC(C)C)c(=O)c3cccnc32)c1 | inactive |
| COc1ccccc1-c1cc(C(F)(F)F)nc(S(=O)(=O)CCCC(=O)Nc2ccc(F)cc2F)n1 | inactive |
| CCOc1ccc(CNC(=O)c2cccc(Nc3nc4ccccc4n4nnnc34)c2)cc1OC | inactive |
| c1ccc2[nH]c(-c3nc4ccccc4[nH]3)nc2c1 | 7.94 µM (active) |
| CNC(=S)N/N=C/c1ccc(OCc2ccccc2)c(Br)c1 | inactive |
| Cn1c(=O)c2c(nc(SCC(=O)Nc3ccc(F)cc3)n2Cc2ccc(Cl)cc2)n(C)c1=O | inactive |
| COc1ccccc1/C=C/c1nc(C#N)c(NC(C)c2ccccc2)o1 (configuration not stated) | inactive |
| CCn1c2ccccc2c2cc(NC(=O)COc3ccc(C)cc3C)ccc21 | inactive |
| CCc1ccc(NC(=O)Cn2c(=O)n(CCC(=O)NCc3ccc4c(c3)OCO4)c(=O)c3ccccc32)cc1 | inactive |
| CC(C)(C)NS(=O)(=O)c1ccc(NC(=O)NC2CCCCC2)cc1 | inactive |
| Cc1ccc(NC(=S)Nc2ncccc2C)c(C)c1 | 12.6 µM (active) |
| COc1ccc(-c2nc(CN3CCC(C(=O)NCCN(CC(C)C)CC(C)C)CC3)c(C)o2)cc1OC | inactive |
| CCOC(=O)/C(C#N)=C/c1ccc(OCC(=O)Nc2ccccc2)c(OC)c1 | inactive |
| O=C(CSc1ccc(-c2cccs2)nn1)Nc1ccccc1F | inactive |
| CCN(CC)C(=O)c1ccc(O)c(OC)c1 | inactive |
| Cc1cccc(NC(=O)c2nnn(CC(=O)Nc3ccc(C(C)C)cc3)c2N)c1C | inactive |
| CC(=O)C1C(c2cccc(Oc3ccccc3)c2)NC(=O)NC1(O)C(F)(F)F (configuration not stated) | inactive |
| COc1ccc2nc(/N=C(\N)NC(=O)Nc3ccccc3)nc(C)c2c1 | inactive |
| O=C(NNc1ncnc2c1cnn2-c1ccccc1)c1ccco1 | inactive |
| COc1ccc(C(=O)N/N=c2\oc3ccccc3cc2C(N)=O)cc1 | inactive |
| Cc1cccc(-n2c(C)cc(/C=N/NC(N)=S)c2C)c1 | inactive |
| NC(=O)N1CCc2ccccc21 | inactive |
| COc1ccccc1NC(=O)c1oc2ccccc2c1NC(=O)C(C)C | inactive |
| Cc1cc2c(cc1C)C(c1cccc(OC(C)C)c1)CC(=O)N2 (configuration not stated) | inactive |
| COCn1c(COc2ccccc2)nc2ccccc21 | 12.6 µM (active) |
| CCCOc1ccc(C(=O)NCCc2ccccc2)cc1 | 14.1 µM (active) |

| SMILES | Potency |
| --- | --- |
| Nc1ccc(C(=O)NCc2ccccc2)cc1 | inactive |
| O=C(/C=C\NCC(=O)c1ccccc1)c1ccccc1 | inactive |
| Cc1nn(-c2nc(-c3ccccc3)cc(C(F)(F)F)n2)c(C)c1Cl | inactive |
| COc1ccccc1CNC(=O)c1ccc(NC(=O)N2CC(C)Sc3ccccc32)cc1 (configuration not stated) | inactive |
| COc1ccc2c(c1)C(c1cccs1)=NNC(c1cccnc1)=N2 | inactive |
| NS(=O)(=O)c1ccc(NC(=O)C(=O)Nc2ccc3nc4n(c(=O)c3c2)CCCCC4)cc1 | inactive |
| CC(=O)NCCc1nc2cc(NC(=O)c3ccccc3)ccc2n1C | 22.4 µM (active) |
| COc1cccc(CNC(=O)c2ccc3c(c2)N(Cc2ccc(C(F)(F)F)cc2)C(=O)c2ccccc2S3)c1OC | inactive |
| CC(=NCC1CCCO1)c1c(O)[nH]c(=O)[nH]c1=O (configuration not stated) | inactive |
| Cc1ccc(C)c(N2CCN(C(=O)CCc3c(C)nc4c(c3C)c(=O)n(C)c(=O)n4C)CC2)c1 | inactive |
| COc1ccc(-c2noc(CSc3ccc(C)cc3)n2)cc1 | inactive |
| CCOc1ccc(-c2nnc(-c3ccco3)o2)cc1 | 1.12 µM (active) |
| CCOc1ccc(CCNC(=O)CN(c2ccc(C)cc2)S(=O)(=O)N(C)C)cc1OCC | inactive |
| O=C(NCCOc1ccccc1)c1ccccc1 | 12.6 µM (active) |
| O=C(Nc1ccn(Cc2ccccc2)n1)c1cccc(F)c1 | 2.82 µM (active) |
| Cc1cccc(CSc2nnc(NC(=O)CSc3nnc(C)s3)s2)c1 | inactive |
| NNC(=O)c1ccc(Cl)cc1Cl | inactive |
| O=C(Nc1ccn(Cc2ccccc2)n1)c1n[nH]c([N+](=O)[O-])c1Cl | 3.16 µM (active) |
| c1ccc(CN=C2Nc3ccccc3CS2)nc1 | 12.6 µM (active) |
| O=C(Nc1ccc2c(c1)OCCO2)C1CCCN(c2ncccn2)C1 (configuration not stated) | 3.98 µM (active) |
| COc1cccc(NC(=O)N(Cc2cn(C)c3ccccc23)C2CCCCCC2)c1 | inactive |
| Cc1nn2cc(-c3ccc(Cl)cc3)cnc2c1Br | 3.55 µM (active) |
| O=C(Nc1ccc2c(c1)OCCO2)C(c1ccc(F)cc1)N1CCCCC1 (configuration not stated) | inactive |
| Cc1ccc(-n2c(C)cc(C(=O)CSc3nnc4ccccn34)c2C)cc1 | 2.24 µM (active) |
| Cc1nc(C)c(-c2csc(NCCc3ccccc3)n2)s1 | inactive |
| O=C(CNC(=O)C(c1ccccc1)c1ccccc1)N/N=C\c1ccc2c(c1)OCO2 | inactive |

| SMILES | Potency |
| --- | --- |
| O=C(C1CC1)N1CCc2cc(Br)cc(S(=O)(=O)N3CCN(c4ccccc4F)CC3)c21 | inactive |
| COc1ccc(-c2csc(N3CCN(Cc4ccc5c(c4)OCO5)CC3)n2)cc1 | inactive |
| Cc1cc(C)cc(NC(c2nnc(-c3cccc(F)c3)o2)c2ccc(F)cc2Cl)c1 (configuration not stated) | inactive |
| CC1=C(C(=O)OCc2ccc(C)cc2)C(c2c(Cl)cccc2Cl)CC(=O)N1 (configuration not stated) | inactive |
| CCN(CC)c1ccc(/C=N/Nc2nc(C)cc(C)n2)c(O)c1 | inactive |
| COc1ccc(C(=O)NC(=S)Nc2ccc(N3CCCC3)cc2)cc1OC | inactive |
| Cc1ccc(Cn2c(C)c3cnn(CC(=O)NCc4ccccc4)c(=O)c3c2C)cc1 | inactive |
| N#Cc1c(NC(=O)C2CC(Cl)=CCC2C(=O)O)sc2c1CCCCC2 (configuration not stated) | inactive |
| CC(C)c1ccc(C(=O)NCCCc2ccccc2)cc1 | 14.1 µM (active) |
| O=C(NCC12CC3CC(CC(C3)C1)C2)c1cc2nc(-c3ccccc3)cc(C(F)(F)F)n2n1 | inactive |
| CCOc1ccc(S(=O)(=O)Nc2nc3cc(OC)ccc3s2)cc1 | inactive |
| COc1ccccc1CNC(=O)CCn1c(=O)c2ccccc2n(CC(=O)Nc2ccc(Br)cc2F)c1=O | inactive |
| Cc1cc(-c2csc(N)n2)c(C)n1Cc1ccccc1 | inactive |
| CC(C)(C)c1csc(NC2=NS(=O)(=O)c3ccccc32)n1 | 8.91 µM (active) |
| COCC(=O)N1CCC2(CCCN(c3ccccc3)C2)CC1 | inactive |
| Cc1ccc(-c2cn3cc(C)ccc3n2)cc1 | inactive |
| S=c1[nH]nc(-c2cccnc2)n1/N=C/C(Cl)=C\c1ccccc1 | 12.6 µM (active) |
| CCC(=O)N1CCc2cc(S(=O)(=O)NC(CC(C)C)C(=O)NCCc3cccc(C)c3)ccc21 (configuration not stated) | inactive |
| CCCCC12CN3CC(C)(CN(C1)C3c1ccc(O)c(OC)c1)C2=O (configuration not stated) | inactive |
| Cc1ccccc1C(=O)N(Cc1ccc(N(C)C)cc1)CC1CCCO1 (configuration not stated) | inactive |
| CC(=O)c1c(C)[nH]c(C(=O)NCc2ccc(C)cc2)c1C | inactive |
| COc1ccc(C(=O)Nc2sc(C)c(C)c2CN2CCOCC2)cc1 | 12.6 µM (active) |
| O=C(NNC(=S)Nc1ccc(Br)cc1Cl)c1ccco1 | 12.6 µM (active) |
| CC(C)c1nc(-c2ccccn2)no1 | inactive |
